Rows were chosen to be rich in hits. Some 21% of all compounds tested hit in one or more screens of this group.
Pf growth 96h = Primary qHTS for delayed death inhibitors of the malarial parasite plastid, 96 hour incubation | Potency, µM (titrated, usually from 28.7 µM), inactives show at the top dose activity change, negative = inhibition, hits mostly inhibitors | AID 504834, 2011 | 320,000 compounds, 6.9% hits | P. falciparum luciferase reporter growth, 96 h; also: potency is read from the fitted curve at half-maximal effect; % is scaled to controls: 0 for no effect and ±100 for the full control effect
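Compounds incubated with erythrocytes infected by luciferase-expressing P. falciparum (2% hematocrit, 0.05% parasitemia final) for 96 hours, 37 C in 5% CO2. Growth inhibition scored as decreased luciferase luminescence.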
Pf growth 48h = Primary qHTS for delayed death inhibitors of the malarial parasite plastid, 48 hour incubation; P. falciparum luciferase growth in erythrocytes, 48 h; Potency, µM (highest dose often 28.7 µM), for inactives: at the highest dose activity change, negative = inhibition, hits mostly inhibitors; 310,000 compounds, 5.9% hits; AID 504832, 2011; also: potency is read from the fitted curve at half-maximal effect; % is scaled to controls: 0 for no effect and ±100 for the full control effect
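First compound was added to culture medium, then infected red cells at 0.1% parasitemia and 2% hematocrit (final). After incubation at 37 C under 5% CO2, luciferase detection reagent was dispensed and light output recorded.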
NS1 inh = qHTS Assay for Inhibitors of Influenza NS1 Protein Function; 270,000 compounds, 0.4% hits; Potency, µM (titrated, usually from 46.1 µM), without a hit: at the highest dose activity, positive = more growth; calls by dose curve; also: potency is read from the fitted curve at half-maximal effect; actives are rising curves; nearly all actives have a fitted effect of over 50% in size
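A cell-based growth assay was used: compounds that relieve NS1-induced slow growth of budding yeast raise OD600. Assay medium was yeast nitrogen base with ammonium sulphate and -URA supplement, pH 6.0, with 2% galactose.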
Shiga toxin inh = A qHTS for Small Molecule Inhibitors of Shiga Toxin; Vero cells, Shiga toxin protein synthesis inhibition reporter; inhibition, % at 38.7 µM; 290,000 compounds, 9.2% hits; AID 2315, 2010; in the data active = inhibition mostly above about 28%, no sharp cut-off; inactive = mostly below about 43%; also: 0% is about no effect
CHX counter = Cycloheximide Counterscreen for Small Molecule Inhibitors of Shiga Toxin | max response, % | 300,000 compounds, 12% hits | cell reporter, cycloheximide protein synthesis inhibition counterscreen; in the data active = max response mostly above about 13%, no sharp cut-off; inactive = mostly below about 14%; also: read at 38.3 µM for the half of the compounds with a filed dose; 0% is about no effect
Active calls of the source: *. Unless noted, calls follow the shape of the dose curve; as a rule, active = well fitted inhibition curve with a large enough effect; inconclusive = small, poorly fitted or top-dose-only effect, or another doubt; inactive = no such curve, though single readings can be large or run the other way.

What do the screens show for `S=C(c1ccc(N2CCCC2)cc1)N1CCCCC1`?
Pf growth 48h: -76%; NS1 inh: -50%; Shiga toxin inh: 112*; CHX counter: 52*

Results for Cc1c2c(=O)n(-c3nc4ccccc4s3)nc-2cc(O)n1Cc1ccccc1 ?
Pf growth 96h: 2.9µM*; Pf growth 48h: 2.9µM*; NS1 inh: 15%; Shiga toxin inh: 22; CHX counter: 11

What do the screens show for `C=CCNC(=O)CC1C(=O)NCCN1Cc1c(F)cccc1Cl` (centres undefined)?
Pf growth 96h: inconclusive; Pf growth 48h: 24%; NS1 inh: 0%; Shiga toxin inh: -22; CHX counter: -4

Results for Cc1ccc(NC(=O)C2CCCN(S(=O)(=O)c3cccc4nonc34)C2)cc1 (centres undefined) ?
Pf growth 96h: 2.6µM*; Pf growth 48h: 21%; NS1 inh: -6%; Shiga toxin inh: -7; CHX counter: -1

What do the screens show for `O=C1N(c2ccccc2)CCN1c1ccccc1`?
Pf growth 96h: 10µM*; Pf growth 48h: 322%; NS1 inh: -2%; CHX counter: 38*

How did O=C(Nc1cccc2ccccc12)c1cccc([N+](=O)[O-])c1 do in these assays?
Pf growth 96h: -24%; Pf growth 48h: 9%; NS1 inh: -4%; Shiga toxin inh: -9; CHX counter: 2

How did Cc1ccc(-c2nc(CS(=O)CC(=O)NC3CCCC(C)C3C)c(C)o2)cc1 (centres undefined) do in these assays?
Pf growth 96h: -11%; Pf growth 48h: 21%; NS1 inh: -4%; Shiga toxin inh: -11; CHX counter: 14

Results for CCn1c(/C=C2\C(=O)Nc3ccccc32)nc2ccccc2c1=O ?
Pf growth 96h: inconclusive; Pf growth 48h: inconclusive; NS1 inh: -1%; Shiga toxin inh: -8; CHX counter: -1

Results for Cc1ccc(CCN=c2c([N+](=O)[O-])nn(-c3ccccc3)n2O)cc1 ?
Pf growth 96h: 0%; Pf growth 48h: inconclusive; NS1 inh: -7%; Shiga toxin inh: 23; CHX counter: 7

What do the screens show for `O=C(NCC(=O)N1CC=C(c2ccccc2)CC1)c1ccco1`?
Pf growth 96h: 24%; Pf growth 48h: 50%

What do the screens show for `O=C(Nc1nnc(-c2ccccc2)o1)c1nc2ccccc2s1`?
Pf growth 96h: 5%; Pf growth 48h: 32%; NS1 inh: 2%; Shiga toxin inh: 2; CHX counter: -4

How did O=C(c1ccc(OCC2CCCO2)cc1)N1CCc2ccccc2C1 (centres undefined) do in these assays?
Pf growth 96h: 41%; Pf growth 48h: 3%; Shiga toxin inh: 56*; CHX counter: 30*

What do the screens show for `O=C(N/N=C1\CCc2ccccc21)c1ccccc1O`?
Pf growth 96h: -3%; Pf growth 48h: 11%; NS1 inh: -2%; Shiga toxin inh: 80*; CHX counter: 49*

What do the screens show for `Cc1cc(C)cc(C(=O)Nc2ccc(NC(=O)c3cccs3)cc2)c1`?
Pf growth 96h: 4%; Pf growth 48h: inconclusive; NS1 inh: -2%; Shiga toxin inh: 10; CHX counter: -1

What do the screens show for `COc1ccc(NC(=O)c2ccc(COc3ccc(C)cc3)o2)cc1`?
Pf growth 96h: 5.2µM*; Pf growth 48h: 3%; NS1 inh: -9%; Shiga toxin inh: 73*; CHX counter: 34*

How did Cc1cc(N2C(=O)C(O)=C(C(=O)c3cc4ccccc4o3)C2c2cccs2)no1 (centres undefined) do in these assays?
Pf growth 96h: -8%; Pf growth 48h: -8%; NS1 inh: -1%; Shiga toxin inh: 40; CHX counter: 19*

What do the screens show for `CC(C)(C)c1nc2c(C#N)c(-c3ccc(Cl)cc3)ccn2n1`?
Pf growth 96h: inconclusive; NS1 inh: -49%; Shiga toxin inh: 57; CHX counter: 25*

Results for COc1cc(NC(=O)Nc2cccc(Cl)c2)c(C(=O)O)cc1OC ?
Pf growth 96h: 76%; Pf growth 48h: 1%; NS1 inh: 6%; Shiga toxin inh: 21; CHX counter: -2

Source: PubChem
